Bioassay records as filed in PubChem.
Six1-Eya2 blk – qHTS Assay for Inhibitors of the Six1/Eya2 Interaction; Homeobox protein SIX1 (Homo sapiens) + Protein phosphatase EYA2 (Homo sapiens), …; AlphaScreen GST-Six1/His-Eya2 binding, biochemical; hits give low values; activity change, % (no concentration beside the values); 360,000 compounds, 0.56% hits; AID 651725, 2012; in the data active = activity change below about -65%; inconclusive = mostly about -30% to -63%; also: % is scaled to controls: 0 for no effect and ±100 for the full control effect
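Six1/Eya2 binding was read as AlphaScreen signal after compounds were pinned into GST-Six1 plus His-tagged Eya2 (5X stock 250/500 nM) in pH 8.0 Tris/NaCl/TCEP buffer, beads added, then incubated 1 h, 37 C, dark.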
JMJD2A Tudor inh – qHTS Assay for Inhibitors of JMJD2A-Tudor Domain | 390,000 compounds, 4.4% hits | AlphaScreen JMJD2A-Tudor / H3K4me3 peptide binding | AID 504339, 2011 | Potency, µM (highest dose often 114 µM), for inactives: at the highest dose activity change, negative = inhibition, most hits filed as inhibitors; also: potency is read from the fitted curve at half-maximal effect; % is scaled to controls: 0 for no effect and ±100 for the full control effect; nearly all actives have a fitted effect of over 50% in size
HP1b chromo inh – HTS for Inhibitors of HP1-beta Chromodomain Interactions with Methylated Histone Tails | AlphaScreen HP1-beta / biotin-H3K9me3 peptide binding | Chromobox protein homolog 1 (Homo sapiens), P83916 | Potency, µM (top dose mostly 114 µM), without a hit: at the top dose activity change, negative = inhibition, usual class: inhibitors | 390,000 compounds, 0.56% hits; also: potency is read from the fitted curve at half-maximal effect; nearly all actives have a fitted effect of over 70% in size
Target sequence (P83916 whole entry, looked up): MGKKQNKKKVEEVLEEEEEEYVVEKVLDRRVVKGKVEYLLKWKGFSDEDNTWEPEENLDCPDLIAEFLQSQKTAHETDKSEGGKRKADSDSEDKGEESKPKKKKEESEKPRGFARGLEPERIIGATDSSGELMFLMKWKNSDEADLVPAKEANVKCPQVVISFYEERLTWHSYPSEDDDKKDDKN
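Compound inhibition of the preformed complex between 50 nM HP1-beta and 50 nM biotinylated H3K9me3 peptide was read by AlphaScreen. Buffer was PBS pH 7.4 with 0.01% Tween-20. Incubations ran 30 min at room temperature, with 10 ug/mL donor/acceptor beads.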
CtBP-E1A blk – qHTS Assay for Inhibitors of the CtBP/E1A Interaction; AID 651724, 2012; CtBP / adenovirus E1A interaction (AlphaScreen); activity change, % (test concentration not listed); 340,000 compounds, 0.49% hits; AlphaScreen GST-E1A/His-CtBP binding, 1536-well; hits give low values; in the data active = activity change below about -65%; inconclusive = mostly about -30% to -63%; also: % is scaled to controls: 0 for no effect and ±100 for the full control effect
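Homogeneous bead-based format: GST-tagged E1A captured on glutathione donor beads, His-tagged CtBP on nickel acceptor beads; compounds precede bead addition by 2 h at 37 °C.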
BAZ2B inh – qHTS Assay for Inhibitors of BAZ2B; 360,000 compounds, 4.4% hits; AID 504333, 2011; Potency, µM (top dose mostly 114 µM), without a hit: at the highest dose activity change, negative = inhibition, most hits filed as inhibitors; AlphaScreen BAZ2B-H3K14Ac peptide displacement; also: potency is read from the fitted curve at half-maximal effect; % is scaled to controls: 0 for no effect and ±100 for the full control effect; nearly all actives have a fitted effect of over 60% in size
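In this displacement format the biotinylated H3(5-23) peptide acetylated at Lys14 serves as ligand at 50 nM, with BAZ2B at 50 nM in PBS pH 7.4 containing 0.01% Tween-20. Donor and acceptor beads are 10 ug/mL final.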
G9a inh – qHTS Assay for Inhibitors of Histone Lysine Methyltransferase G9a; Potency, µM (doses to about 102 µM), inactives show top-dose activity, negative = inhibition, usual class: inhibitors; 350,000 compounds, 8.8% hits; G9a H3K9 monomethylation, AlphaScreen, 2 h; Histone-lysine N-methyltransferase EHMT2 (Homo sapiens), Q96KQ7; also: potency is read from the fitted curve at half-maximal effect; % is scaled to controls: 0 for no effect and ±100 for the full control effect; nearly all actives have a fitted effect of over 75% in size
Target sequence (Q96KQ7 913-1193 limits assumed): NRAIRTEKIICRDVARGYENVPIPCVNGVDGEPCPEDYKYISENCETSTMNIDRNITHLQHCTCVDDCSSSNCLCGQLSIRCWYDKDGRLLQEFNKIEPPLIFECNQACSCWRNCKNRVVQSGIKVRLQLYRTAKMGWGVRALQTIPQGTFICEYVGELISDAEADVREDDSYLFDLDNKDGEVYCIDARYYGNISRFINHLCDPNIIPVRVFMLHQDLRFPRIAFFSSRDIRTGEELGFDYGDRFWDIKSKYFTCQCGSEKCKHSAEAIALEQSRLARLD
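Quantitative HTS format: methyltransferase activity on a biotin-tagged H3K9 peptide is measured by AlphaScreen, using a rabbit anti-monomethyl-H3K9 antibody with streptavidin donor and anti-IgG acceptor beads. Final levels are 20 nM enzyme, 500 nM peptide, 20 uM SAM; 2 h RT.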
The depositor's hits bear a star; ? = inconclusive; nt = no result shown; ! = not active in a repeat; [ ] = remark or other dose. Hits are enriched below; roughly 10% of the tested compounds scored in any of these assays. Unless noted, calls follow the shape of the dose curve; as a rule, active = well fitted inhibition curve with a large enough effect; inconclusive = small, poorly fitted or top-dose-only effect; inactive = no such curve, though single readings can be large or run the other way.

SMILES	Six1-Eya2 blk	JMJD2A Tudor inh	HP1b chromo inh	CtBP-E1A blk	BAZ2B inh	G9a inh
COc1ccccc1-n1c([S-])c(C(=O)Nc2ccccc2C(F)(F)F)[n+]2ccc(C(=O)NCCO)cc12	-6.9	?	?	0.0	-19.4%	20µM*
COc1ccccc1NC(=O)c1c(NCc2sccc2C)sc2c1CCCCC2	nt	44.7µM*	?	nt	31.6µM*	10µM*
O=S(=O)(NCc1ccc(F)cc1)c1ccc2[nH]c3c(c2c1)CCCCC3	nt	44.7µM*	?	nt	-26.1%[57.1 µM]	8.91µM*
COc1ccccc1N1CCN(Cc2nc3ccccc3[nH]2)CC1	1.1	-12.7%	28.2%	-0.3	-7.8%	-5.2%
COc1ccc(OC(=O)/C=C/c2ccc([N+](=O)[O-])cc2)cc1	-19.5	-6.8%	19.3%	-87.0*	-0.9%	5.7%[2.33 µM]
CCCCNC(=O)CCC1N=C2c3ccccc3N=C(SCC(=O)NCCc3ccc(OC)c(OC)c3)N2C1=O (configuration not stated)	nt	-27.0%	-7.0%	nt	-2.5%	5.3%[59 µM]
CCOC(=O)N1CCN(C(=O)NC2CCCCC2)CC1	10.8	-2.9%	19.8%	10.3	11.0%	-8.6%[0.0925 µM]
O=C(/C=C/c1ccccc1)Nc1nc2n(n1)C(c1ccc(F)cc1)C=C(c1ccccc1)N2 (configuration not stated)	nt	-9.3%	19.6%	nt	-7.2%	?
Cc1ccnc2nc(C(=O)OCC(=O)c3ccc(NC(=O)CC(C)C)cc3)nn12	3.6	?	-21.2%	0.5	nt	nt
Cc1ccc(/C=C2\SC(=S)N(NS(=O)(=O)c3ccc(C)cc3)C2=O)cc1	5.5	?	-5.1%	nt	50.1µM*	nt
NC(=O)CCCCn1ccc(NC(N)=NCC(F)(F)F)n1	nt	nt	nt	nt	nt	30.6%[59 µM]
O=S(=O)(Nc1nc2ccccc2nc1Nc1ccc2c(c1)OCO2)c1ccccc1	-0.6	-11.4%	3.3%	-0.2	-3.8%	39.8µM*
COc1cccc(CN2CCc3[nH]c(=S)[nH]c(=O)c3C2)c1	3.1	-15.4%	46.9%	2.9	-13.4%	44.7µM*
Cc1cc(C(=O)COC(=O)Cc2n[nH]c(=O)c3ccccc23)c(C)n1-c1ccc2c(c1)OCCO2	?	-30.9%	3.7%	?	-10.9%	50.1µM*
C=CCc1cc(Cl)ccc1OCCn1ccnc1	-4.2	20µM*	?	-7.8	50.1µM*	7.08µM*
CCn1cc(C(=O)OCC(=O)Nc2c(C)cccc2C)c(=O)c2ccc(C)nc21	5.8	-11.3%	29.4%	6.4	-8.3%	44.7µM*
O=c1oc2ccccc2c(O)c1Cc1cc(Cl)c2cccnc2c1O	-9.2	-35.9%	25.0%	?	31.6µM*	nt
COc1ccc(-c2cc3ccccc3[nH]2)cc1	-6.1	7.08µM*	?	0.7	-21.4%	nt
COc1cccc(-c2nc(S(=O)(=O)c3ccccc3)c(N3CCC(C)CC3)o2)c1	nt	?	9.3%	nt	?	17.8µM*
COc1ccc(C(=O)Nc2ccc(N(C)Cc3ccccc3)c(C(=O)O)c2)cc1	nt	?	6.7%	nt	?	-6.8%[59 µM]
Cc1cc(C)c2c(CC(=O)Nc3nnc(CC(C)C)s3)coc2c1	nt	-8.3%	4.2%	nt	-16.5%	?
NS(=O)(=O)c1ccc(CCNC(=O)CSc2nc3ccsc3c(=O)n2C2CC2)cc1	0.2	0.7%	43.0%	2.1	15.2%	70.8µM*
Cc1nc2ccc(NC(=O)/C=C/C(=O)O)cc2nc1C	-2.4	-13.5%[57.1 µM]	7.5%	-17.5	1.5%	-31.0%
CCc1ccc(CN2CCc3nc(N4CCN(c5ccccc5F)CC4)ncc3C2)cc1	nt	-14.6%	52.3%	nt	-20.7%	-4.8%[12.7 µM]
COc1cc(C(=O)Nc2nonc2-c2ccc(Cl)cc2)cc(OC)c1OC	nt	-18.2%	27.3%	nt	1.3%	-3.2%[59 µM]
SMILES	Six1-Eya2 blk	JMJD2A Tudor inh	HP1b chromo inh	CtBP-E1A blk	BAZ2B inh	G9a inh
COc1ccc(CCNC(=O)CCCn2c(=O)c3ccccc3n(CC(=O)Nc3cccc(C)c3)c2=O)cc1OC	nt	-18.8%	22.5%	nt	-0.3%	-2.5%[59 µM]
CCOC(=O)c1c(C)[nH]c(C)c1S(=O)(=O)N1CCC(C(=O)N2CCN(c3ccccc3)CC2)CC1	nt	-26.7%	22.0%	nt	-22.3%	-7.6%[59 µM]
C=CCNC(=S)N/N=C(\C)c1ccc(OC)cc1	-7.0	-20.8%	5.9%	-1.4	?	24.1%[59 µM]
N#Cc1ccc(OCC(=O)Nc2cc(S(=O)(=O)N3CCOCC3)ccc2N2CCCC2)cc1	-1.2	-8.1%	34.2%	2.9	nt	nt
COc1ccc(-c2ccn(-c3cccc(F)n3)n2)cc1	-0.6	?	8.9%	-1.6	-15.6%	14.1µM*
COc1cccc(N=C2C(=O)N3CCCc4cccc2c43)c1	8.5	-30.8%	-22.2%	-2.3	-36.5%	?
CCOc1ccccc1NC(=O)CSc1ccc(-c2ccco2)nn1	-19.1	-31.9%	6.2%	-11.7	?	25.1µM*
COc1cccc(-n2c(CCn3nc(C)c([N+](=O)[O-])c3C)n[nH]c2=S)c1	-4.5	11.2µM*	?	4.4	6.8%	25.1µM*
O=C(O)c1cccc(COc2ccc3c(c2)CCC3)c1	-1.0	-13.4%	-8.1%	-1.7	19.1%	50.1µM*
CCCN1C(=O)C(O)(c2c(C)[nH]c3ccccc23)c2ccccc21 (configuration not stated)	4.0	-5.0%	33.6%	nt	?	-15.2%[59 µM]
O=C(/C=C/c1ccc([N+](=O)[O-])cc1)NCc1ccccn1	2.0	-6.9%	30.3%	9.1	-7.2%	-10.7%
C#CCOCCOCCOCCNc1nc(N2CCN(C(=O)[C@H](CCC(=O)O)n3cc(C(N)CC(C)C)nn3)CC2)nc(N2CCN(C(=O)[C@H](Cc3ccc(O)cc3)n3cc(C(N)CC(C)C)nn3)CC2)n1 (some centres not stated)	-7.3	79.4µM*	22.6%	-11.4	79.4µM*	?
CCCC1(C)C(C#N)C(=O)NC(=O)C1C#N (configuration not stated)	-1.7	2.1%	21.6%[57 µM]	2.9	nt	nt
CCCCN(CC)CCCNC(=O)c1cc2cc3ccc(C)cc3nc2o1	-2.8	-2.8%	-11.9%	-3.6	-8.1%	11.3%
CC(C)Sc1nc2sc3c(c2c(=O)n1Cc1ccccc1)CCCC3	nt	3.9%	69.3%	nt	11.2%	10.5%[59 µM]
COc1ccccc1OCc1ccc(C(=O)N2CCN(C(=O)c3ccco3)CC2)cc1	-0.3	-25.9%	1.1%	0.8	2.8%	44.7µM*
